PubChem BioAssay (NCI)
The panel holds about 83,000 compounds, 20% with a hit somewhere; the sample as a whole holds those more often.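 In brief: 96-well plates, 48 h treatment, single concentration, percent growth endpoint.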 Activity calls are given as the source filed them. Rule for the calls: active = growth percent below 10; inactive = the rest.

System: ACHN renal
Assay: NCI-60 one-dose screen, 48 h (100 = growth as untreated, 0 = no growth, -100 = all killed)
Conditions: 10 µM unless noted

Structure (SMILES) | growth
CCCCCCCCCCCCCCCCCCOc1ccccc1CC(=O)OCC[N+]1(C)CCCC1 | 78.9% (inactive)
O=C(c1ccc(-c2ccccc2)cc1)c1ccc([N+](=O)[O-])cc1 | 97.5% (inactive)
O=C1Nc2ccccc2/C1=C\c1nc(-c2ccccc2F)n2ccccc12 | -58.5% (active)
O=C(OCc1ccc2cccc(O)c2n1)N1CCN(C(=O)c2cc3cc(F)ccc3[nH]2)CC1 | -99.8% (active)
O=C(NNc1nccc(Nc2ccc(S(=O)(=O)Nc3ccncc3)cc2)n1)c1ccccc1 | 104% (inactive)

System: CAKI-1 renal
Assay: as above
Conditions: 10 µM unless noted

Structure (SMILES) | growth
CC(=O)OC[C@]12CCC(C)(C)C[C@H]1[C@@]1(O)[C@H](O)C[C@@H]3[C@@]4(C)CCCNC(C)(C)[C@@H]4CC[C@@]3(C)[C@]1(C)CC2 | 106% (inactive)
COC(C(=O)[C@@H](O)[C@@H](C)O)[C@@H]1Cc2cc3cc(O[C@H]4C[C@@H](O[C@H]5C[C@@H](O)[C@H](O)C(C)O5)[C@H](O)C(C)O4)cc(O)c3c(O)c2C(=O)[C@H]1O[C@H]1C[C@@H](O[C@H]2C[C@@H](O[C@H]3C[C@@H](OC)[C@H](O)C(C)O3)[C@@H](O)C(C)O2)[C@H](O)C(C)O1 (some centres undefined) | 73.5% (inactive)
O=C1CNC(c2ccccc2)C(c2ccccc2)N1 (centres undefined) | 81.2% (inactive)
CCc1n(Cc2ccc3ccccc3c2)cc[n+]1Cc1ccc2ccccc2c1 | 84.5% (inactive)
O=C(/C=C/c1ccc(Cl)cc1)c1cccc(Nc2nc(Nc3ccccc3)nc(Nc3ccccc3)n2)c1 | 83.6% (inactive)
C=C1C(=O)O[C@H]2[C@H]1CC/C(COC(=O)NCc1cc[nH]c1)=C\CC[C@@]1(C)O[C@@H]21 | 39.1% (inactive)
CN1CCN(C(=O)c2ccc(NC(=O)Nc3ccc(-c4nc(N5CCOCC5)c5cccn5n4)cc3)cc2)CC1 | 15.3% (inactive)
O=C1c2cccnc2C(=O)c2c1c(C(=O)NCCn1ccnc1)c1ccccn21 | 86.9% (inactive)
Cc1nn(-c2ccccc2)c(Oc2ccccn2)c1-c1nc2ccccc2s1 | 82.3% (inactive)
CCN(CC)c1nc(SCc2ccccc2Cl)ncc1C | 88.8% (inactive)
COc1cc(-c2nc3cc(Cl)c(Cl)cc3[nH]2)ccc1OCC(=O)N=Nc1c(O)[nH]c2ccc([N+](=O)[O-])cc12 | 97.2% (inactive)
Brc1c2c(c(Br)c3ccccc13)CCCC2 | 99.2% (inactive)
CC1(C)CC2=C3C=C[C@@H]4[C@@]5(C)CCC(=O)C(C)(C)[C@@H]5CC[C@@]4(C)[C@]3(C)CC[C@@]2(C(=O)O)CC1=O | 52.3% (inactive)
O=S(=O)(NCCNc1nccc(-c2c(-c3cccc(F)c3)nc3occn23)n1)c1ccc(Br)cc1 | 70.5% (inactive)
COc1ccc(-c2cc(-c3ccc(Cl)cc3)c(C#N)c(=O)n2CCCCC(=O)Nc2ccccc2N)cc1 | 1.45% (active)
COc1ccc2c3c([nH]c2c1)C(=O)c1nc(C)ccc1C3=O | 51.8% (inactive)
Cc1c(-n2nnc(-c3nc4ccccc4s3)c2N)c(=O)n(-c2ccccc2)n1C | 87% (inactive)
COc1ccc(/C=C2\COc3ccc(O)c(O)c3C2=O)cc1 | 2.2% (active)
O=C1c2cccnc2C(=O)c2c1c(C(=O)NCCCN1CCCCC1)c1ccccn21 | -14.6% (active)
Cc1ccc(CNc2ccc(Cl)cc2NCc2ccc(C)c(O)c2)cc1O | 37.4% (inactive)
Cc1ccc(Sc2nnc(/N=C3\C(=O)Nc4ccccc43)s2)cc1 | 85.6% (inactive)
O=C(Cn1cc(CN2CCCCCC2)nn1)Nc1ccc2c(ccn2Cc2ccccc2)c1 | 87.6% (inactive)
Cc1noc(C)c1C(=O)OCc1coc2ccccc2c1=O | 45.3% (inactive)
S=C1CCSC(=S)N1CCCN1C(=S)CCSC1=S | 58.9% (inactive)
Oc1ccc(CCn2c(O)c(/C=C3\CN=c4ccccc4=N3)sc2=S)cc1 | 34.3% (inactive)
COc1ccc(-c2nnc3n(C)c(=O)c4ccccc4n23)cc1N | 29.2% (inactive)
Cn1cccc1C(=O)C1C(c2cccc([N+](=O)[O-])c2)C2C3CCCCC3CN2C12C(=O)Nc1ccc(Cl)cc12 (centres undefined) | 17.4% (inactive)
CCOC(=O)C#Cc1c(C(=O)OCC)nnn1[C@@H]1O[C@H](CO)[C@H]2OC3(CCCCC3)O[C@H]21 | -99.7% (active)
O=[N+]([O-])c1ccc(N/N=C(/C(=N/Nc2ccc([N+](=O)[O-])cc2)c2ccccc2)c2ccccc2)cc1 | 53.7% (inactive)
